The results in this text go back to ChEMBL document CHEMBL4888484, “Replenishing the malaria drug discovery pipeline: Screening and hit evaluation of the MMV Hit Generation Library 1 (HGL1) against asexual blood stage Plasmodium falciparum ,using a nano luciferase reporter read-out” (2022).

Molecules are shown by their SMILES. About 540 (0.36%) of roughly 150,000 compounds showed an effect of 50% or more. Many of the other results were omitted from the sample, so strong results are more common in it than they were.

The assay relates to Plasmodium falciparum. Kind of assay: Primary screen in NF54 nanoGlo assay, in single point, at 2uM, 72h; a lower Z score goes with more inhibition. Type of assay: functional, Erythrocyte. The conditions noted are these: timepoint 72 hour.
For `N#Cc1nc(C2CC2)oc1N1CCN(C(=O)CCc2ccco2)CC1`, the % Inhibition (in general, the relative decrease from the control value, in per cent) is -7% and the Z score is given as 1.41.
Taken in the same sequence, the figures for `CCN1CCN(c2c(CN(C(=O)NC3CCCCC3)C(C)C)c(C)nn2-c2cccc(F)c2)CC1` were -10% and 1.04.
Taken in the same sequence, the figures for `FC(F)(F)c1cnc(N2CCOC3(CCOCC3)CC2)s1` were 105% and -19.68.
Taken in the same sequence, the figures for `CCN(C(C)=O)c1nc2ccccc2n(CC(=O)Nc2cccc(C(C)=O)c2)c1=O` were -6% and 0.97.
With `CCOC[C@H]1CCN(C(=O)C2(O)CN(C(=O)OC(C)(C)C)C2)C1`, the “% Inhibition” value is on record as -4% and the Z score was 0.81.
For `Cc1ccc(N2C[C@H](C(=O)O)[C@@H](C(C)C)C2)nn1` the same measures were -13% and 1.69.
Taken in the same sequence, the figures for `COc1ccc(-[n+]2c(-c3ccccc3)cn3c2CCC3)cc1` were 79% and -11.37.
For `COc1ccccc1NC(=O)C1C(=O)NC23CCCCC2C1c1ccccc1O3` (centres undefined) the same measures were -8% and 1.04.
`CCN1CCN(Cc2cccc3cccnc23)C(C)(C)C1=O`: the “% Inhibition” value turned out to be -9% and the Z score is recorded as 1.65.
Taken in the same sequence, the figures for `CN(c1cnn(C)c1)S(=O)(=O)c1ccccc1` were -12% and 1.93.
Taken in the same sequence, the figures for `Cn1ncc2c1CCC[C@@H]2NCCc1ccccc1O` were -5% and 0.59.
For `COC(=O)c1cn(CCc2cn3ccccc3n2)cc2c(O)nnc1-2` the same measures were -7% and 0.84.
Consider `c1ccc(C(c2ccccc2)N2CCN(c3nn4cnnc4c4ccccc34)CC2)cc1`, for which the “% Inhibition” value is listed as 81% and the Z score is -11.8.
With `Cc1ncc2ncccc2c1Br`, the “% Inhibition” value is given as -4% and the Z score was 0.8.
Taken in the same sequence, the figures for `Cc1sc2ncnc(Nc3ccc4c(c3)OCO4)c2c1C` were -3% and 0.37.
For `Cc1cc(C)nc(NCCC[C@H]2CCCCO2)n1` the same measures were 54% and 0.94.
For `CN(C)c1noc(CN2CCc3ccc(F)cc3C2)n1` the same measures were 51% and -2.97.
For the compound `COc1ccc(-c2cc3n(n2)C[C@@](C)(C(=O)NCc2ccccc2)N(Cc2ccccc2Cl)C3=O)cc1`, the “% Inhibition” value was 17% and the Z score is reported as -2.69.
Consider `COc1ccc(-c2nn3c(N4CCN(C)CC4)cc(C)nc3c2C)cc1OC`, for which the “% Inhibition” value was determined as -11% and the Z score is 2.19.
Regarding `CC(C)C(=O)NCCN(C)Cc1ccc(C#N)cc1Br`, the “% Inhibition” value came to -19% and the Z score is 2.19.
In the case of `O=C(Cn1cnc(-c2nc(-c3ccccc3)cs2)c1)Nc1ccc(F)cc1`, the “% Inhibition” value was -8% and the Z score came to 0.99.
With `NC(=O)Cc1ccc(Cl)cc1Cl`, the “% Inhibition” value is reported as -10% and the Z score stood at 1.37.
For `N#C[C@@H](C(=O)NCc1ccccc1)c1nc2ccccc2s1` the same measures were -2% and 0.39.
Taken in the same sequence, the figures for `Cc1ccc(C(=O)N2CCC3(CCc4nn(Cc5ccccc5)c(=O)n4CC3)CC2)s1` were -7% and 0.82.
For `CC(C)(Oc1ccc(Cl)cc1)C(=O)Nc1c2c(nn1C(C)(C)C)CS(=O)(=O)C2` the same measures were -14% and 2.68.
`Cc1cccc(Cl)c1NC(=O)N1CCS(=O)(=O)[C@@H](C)C1`: the “% Inhibition” value stood at -5% and the Z score is 0.54.
Regarding `O=C1C[C@@H](C(=O)N2CC(Cc3ccoc3)C2)NC(=O)N1`, the “% Inhibition” value was -12% and the Z score turned out to be 1.39.
Taken in the same sequence, the figures for `CC12CN(S(=O)(=O)c3ccc4c(c3)OCCO4)C3(C(=O)NCCc4ccccc4)CC1CCC23C` (centres undefined) were -11% and 1.42.
For `CC1CC(NCCc2cc(F)cc3c2OCOC3)CN1C1CC1` (centres undefined) the same measures were -5% and 0.45.
On to `CCc1ocnc1C(=O)NC1CCCCCC1C(=O)OC` (centres undefined), for which the “% Inhibition” value was -7% and the Z score is recorded as 0.61.
Taken in the same sequence, the figures for `CC(C)(C)OC1CC(NCC(=O)NCC2CC2)C1(C)C` (centres undefined) were -5% and 0.8.
For `CNc1nc(Nc2ccc3c(c2)OCCO3)nc2ccccc12` the same measures were 89% and -16.08.
Turning to `c1cc(Oc2ccc3nnnn3n2)cc(-c2nnco2)c1`, the “% Inhibition” value is given as -14% and the Z score is 1.28.
Taken in the same sequence, the figures for `CC(C)(C)OC(=O)N1CC(CNC2(c3ncon3)CCC2)C1` were 9% and -1.69.
For `CS(=O)(=O)N1CCN(S(=O)(=O)N2CCN(c3ccccc3Cl)CC2)CC1` the same measures were 5% and -0.74.
Taken in the same sequence, the figures for `O=C(Nc1onc2c1CCC2)c1ccc2ccccc2c1` were 76% and -8.19.
Regarding `Cc1nnc(OC2Cc3ccccc3C2)s1`, the “% Inhibition” value is -7% and the Z score came to 1.07.
For `COc1ccc(-c2cc3nc(C)cc(N4CCN(C/C=C/c5ccccc5)CC4)n3n2)cc1OC` the same measures were 51% and -9.31.
For `CN1CCC(NC(=O)NCC2(CO)CCC2)C1c1ccccc1` (centres undefined) the same measures were -12% and 2.33.
For `Cc1ccc(CNC(=O)CC2CC2)c2cccnc12` the same measures were -16% and 2.46.
Regarding `COc1ccc2[nH]c3c(c2c1)CCN(C(=O)c1cc(Cl)cc(Cl)c1)[C@@H]3c1ccccc1OC`, the “% Inhibition” value stood at -11% and the Z score is listed as 1.21.
For `Cc1ccc(S(=O)(=O)N2CCC([C@H](NC(=O)c3ccccc3)C(=O)N3CCCC3)CC2)cc1` the same measures were -14% and 1.34.
